Measurements published in PubChem BioAssay (NCI).
This is part of a sample that, as a whole, favours compounds with a hit. Of some 83,000 tested, about 20% had one in any assay.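 Cell lines were cultured in 96-well plates, exposed to a single compound concentration, and assessed for percent growth 48 hours later.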 Active and inactive are the calls of the source. The calls were made as follows: active = growth percent below 10; inactive = the rest.

Assays:
Assay in all cases: NCI-60 one-dose screen, 48 h (100 = growth as untreated, 0 = no growth, -100 = all killed)
Conditions in all cases: 10 µM
RPMI-8226 leukemia = system: RPMI-8226 leukemia
OVCAR-8 ovarian = system: OVCAR-8 ovarian
OVCAR-5 ovarian = system: OVCAR-5 ovarian
OVCAR-4 ovarian = system: OVCAR-4 ovarian
SK-OV-3 ovarian = system: SK-OV-3 ovarian
IGROV1 ovarian = system: IGROV1 ovarian
OVCAR-3 ovarian = system: OVCAR-3 ovarian
HS 578T breast = system: HS 578T breast
NCI/ADR-RES ovarian = system: NCI/ADR-RES ovarian
T-47D breast = system: T-47D breast
BT-549 breast = system: BT-549 breast
MDA-MB-435 melanoma = system: MDA-MB-435 melanoma
SW-620 colon = system: SW-620 colon
MCF7 breast = system: MCF7 breast
HCT-116 colon = system: HCT-116 colon
HCC-2998 colon = system: HCC-2998 colon
KM12 colon = system: KM12 colon

Measured: growth

Nc1c(C(=O)Nc2ccccc2)sc2nc3c(cc12)C(O)CCC3 (stereo unspecified)
active: OVCAR-3 ovarian -19.1% | MDA-MB-435 melanoma -27.2%
inactive: RPMI-8226 leukemia 11.6% | OVCAR-8 ovarian 31% | OVCAR-5 ovarian 57.1% | OVCAR-4 ovarian 61.3% | SK-OV-3 ovarian 18.7% | IGROV1 ovarian 29.4% | HS 578T breast 39.6% | NCI/ADR-RES ovarian 11.6% | T-47D breast 53.9% | BT-549 breast 66% | SW-620 colon 29.6% | MCF7 breast 18.4% | HCT-116 colon 22% | HCC-2998 colon 17.9% | KM12 colon 25.8%

Cc1ncc(-c2ccoc2)c(NC2CCCCCC2)n1
inactive: RPMI-8226 leukemia 105% | OVCAR-8 ovarian 99.1% | OVCAR-5 ovarian 107% | OVCAR-4 ovarian 105% | SK-OV-3 ovarian 93.8% | IGROV1 ovarian 96.4% | OVCAR-3 ovarian 101% | HS 578T breast 111% | NCI/ADR-RES ovarian 102% | T-47D breast 92% | BT-549 breast 115% | MDA-MB-435 melanoma 110% | SW-620 colon 111% | MCF7 breast 112% | HCT-116 colon 99.8% | HCC-2998 colon 105% | KM12 colon 105%

CC(=O)/C(=C/c1ccccc1)C(=O)CC(C)C
inactive: RPMI-8226 leukemia 18.4% | OVCAR-8 ovarian 75.2% | OVCAR-5 ovarian 93.9% | OVCAR-4 ovarian 103% | SK-OV-3 ovarian 106% | IGROV1 ovarian 98.8% | OVCAR-3 ovarian 75.1% | HS 578T breast 89.6% | NCI/ADR-RES ovarian 93.5% | T-47D breast 107% | BT-549 breast 98.8% | MDA-MB-435 melanoma 54.3% | SW-620 colon 24.7% | MCF7 breast 50.4% | HCT-116 colon 27.7% | HCC-2998 colon 105% | KM12 colon 72.2%

CCCCC(CCCCCC(CCCC)NCc1ccc2c(c1)OCO2)NCc1ccc2c(c1)OCO2 (stereo unspecified)
active: RPMI-8226 leukemia -59.2% | OVCAR-8 ovarian -83.2% | OVCAR-5 ovarian -100% | OVCAR-4 ovarian -98.9% | SK-OV-3 ovarian -100% | IGROV1 ovarian -100% | OVCAR-3 ovarian -100% | HS 578T breast -67.7% | NCI/ADR-RES ovarian -99% | T-47D breast -76.6% | BT-549 breast -65.7% | MDA-MB-435 melanoma -82.4% | SW-620 colon -100% | MCF7 breast -100% | HCT-116 colon -100% | HCC-2998 colon -100% | KM12 colon -100%

O=C(Nc1cccc(Cl)c1)Nc1nccs1
inactive: RPMI-8226 leukemia 91.1% | OVCAR-8 ovarian 97.9% | OVCAR-5 ovarian 109% | OVCAR-4 ovarian 90.6% | SK-OV-3 ovarian 100% | IGROV1 ovarian 97.5% | OVCAR-3 ovarian 114% | HS 578T breast 115% | NCI/ADR-RES ovarian 91% | T-47D breast 73% | BT-549 breast 90.1% | MDA-MB-435 melanoma 62% | SW-620 colon 103% | MCF7 breast 57.8% | HCT-116 colon 94% | HCC-2998 colon 89.7% | KM12 colon 81.2%

COc1ccc(OC)c(NC(=O)c2sc3nc4c(cc3c2N)C(=O)CCC4)c1
inactive: RPMI-8226 leukemia 95.8% | OVCAR-8 ovarian 96.1% | OVCAR-5 ovarian 101% | OVCAR-4 ovarian 109% | SK-OV-3 ovarian 44.7% | IGROV1 ovarian 96.4% | OVCAR-3 ovarian 118% | HS 578T breast 96.8% | NCI/ADR-RES ovarian 91% | T-47D breast 93.9% | BT-549 breast 93.7% | MDA-MB-435 melanoma 28.4% | SW-620 colon 82.3% | MCF7 breast 81.3% | HCT-116 colon 97% | HCC-2998 colon 78.6% | KM12 colon 74.8%

CSC1=NCCCC1
inactive: RPMI-8226 leukemia 106% | OVCAR-8 ovarian 106% | OVCAR-5 ovarian 112% | OVCAR-4 ovarian 105% | SK-OV-3 ovarian 108% | IGROV1 ovarian 108% | OVCAR-3 ovarian 110% | HS 578T breast 116% | NCI/ADR-RES ovarian 118% | T-47D breast 107% | BT-549 breast 108% | MDA-MB-435 melanoma 108% | SW-620 colon 114% | MCF7 breast 97.8% | HCT-116 colon 109% | HCC-2998 colon 115% | KM12 colon 113%

Clc1ccc(Sc2nc(NC3CC3)nc(Sc3ccc(Cl)cc3)n2)cc1
inactive: RPMI-8226 leukemia 62% | OVCAR-8 ovarian 87.4% | OVCAR-5 ovarian 92.9% | OVCAR-4 ovarian 66.3% | SK-OV-3 ovarian 72.8% | IGROV1 ovarian 64.7% | OVCAR-3 ovarian 85.8% | HS 578T breast 96.1% | NCI/ADR-RES ovarian 78.3% | T-47D breast 65% | BT-549 breast 104% | MDA-MB-435 melanoma 87.8% | SW-620 colon 83.3% | MCF7 breast 72% | HCT-116 colon 53.7% | HCC-2998 colon 90.2% | KM12 colon 76.6%

Cc1cccc(Cl)c1NC(=O)c1ccc2nc(NC(=O)NC3CCN(C)CC3)sc2c1
inactive: RPMI-8226 leukemia 87.7% | OVCAR-8 ovarian 94.6% | OVCAR-5 ovarian 71.1% | OVCAR-4 ovarian 99.5% | SK-OV-3 ovarian 61.8% | IGROV1 ovarian 86% | OVCAR-3 ovarian 116% | HS 578T breast 48.6% | NCI/ADR-RES ovarian 106% | T-47D breast 66% | BT-549 breast 98.2% | MDA-MB-435 melanoma 82.9% | SW-620 colon 98.4% | MCF7 breast 94% | HCT-116 colon 81.9% | HCC-2998 colon 105% | KM12 colon 105%

COc1ccc(-c2nn(-c3cccc(NC(=O)c4ccc5c(c4)OCCO5)c3)cc2-c2ccncc2)cc1Cl
inactive: OVCAR-8 ovarian 29.6% | OVCAR-5 ovarian 42.7% | OVCAR-4 ovarian 49% | SK-OV-3 ovarian 25.9% | IGROV1 ovarian 41.5% | NCI/ADR-RES ovarian 10.2% | T-47D breast 19.5% | BT-549 breast 34.2% | SW-620 colon 18.3% | HCT-116 colon 15.3% | HCC-2998 colon 46.5%
active: RPMI-8226 leukemia -11.4% | OVCAR-3 ovarian 4.99% | HS 578T breast 1.38% | MDA-MB-435 melanoma -61.8% | MCF7 breast 2.05% | KM12 colon 9.37%

CCOCC(=O)C(C#N)c1ccc(Cl)c(Cl)c1 (stereo unspecified)
inactive: RPMI-8226 leukemia 88.9% | OVCAR-8 ovarian 101% | OVCAR-5 ovarian 96.6% | OVCAR-4 ovarian 91.3% | SK-OV-3 ovarian 100% | IGROV1 ovarian 101% | OVCAR-3 ovarian 110% | HS 578T breast 100% | NCI/ADR-RES ovarian 115% | T-47D breast 124% | BT-549 breast 104% | MDA-MB-435 melanoma 92.8% | SW-620 colon 102% | MCF7 breast 92.2% | HCT-116 colon 105% | HCC-2998 colon 106% | KM12 colon 107%

Cc1ccc(S(=O)(=O)Oc2ccc3c4c(c(=O)oc3c2)CCCCC4)cc1
inactive: RPMI-8226 leukemia 24% | OVCAR-8 ovarian 63.1% | OVCAR-5 ovarian 93.5% | OVCAR-4 ovarian 51.3% | SK-OV-3 ovarian 93.1% | IGROV1 ovarian 82.1% | OVCAR-3 ovarian 75.1% | HS 578T breast 79.7% | NCI/ADR-RES ovarian 53.2% | T-47D breast 33.4% | BT-549 breast 47.3% | MDA-MB-435 melanoma 57% | SW-620 colon 30.2% | MCF7 breast 50.5% | HCT-116 colon 36.7% | HCC-2998 colon 51.4% | KM12 colon 35.3%

CC(C)(Cl)CCC1=C(Cl)C(=O)c2ccccc2C1=O
inactive: OVCAR-8 ovarian 68% | OVCAR-5 ovarian 101% | OVCAR-4 ovarian 11.5% | SK-OV-3 ovarian 92.6% | IGROV1 ovarian 39.7% | OVCAR-3 ovarian 22.9% | HS 578T breast 62.6% | NCI/ADR-RES ovarian 62.9% | BT-549 breast 66.5% | MDA-MB-435 melanoma 66.4% | HCT-116 colon 17.2% | HCC-2998 colon 74.3% | KM12 colon 35.7%
active: RPMI-8226 leukemia -28.9% | T-47D breast -38.7% | SW-620 colon 7.89% | MCF7 breast -0.254%

Cc1ccc(CC#N)cc1C
inactive: RPMI-8226 leukemia 134% | OVCAR-8 ovarian 78.3% | OVCAR-5 ovarian 88.8% | OVCAR-4 ovarian 109% | SK-OV-3 ovarian 117% | IGROV1 ovarian 74.9% | OVCAR-3 ovarian 95.4% | HS 578T breast 173% | NCI/ADR-RES ovarian 106% | T-47D breast 98.4% | BT-549 breast 124% | MDA-MB-435 melanoma 88.4% | SW-620 colon 109% | MCF7 breast 104% | HCT-116 colon 93% | HCC-2998 colon 103% | KM12 colon 94.7%

O=C(O)c1ccc(Cl)cc1Nc1ccc(F)cc1
inactive: RPMI-8226 leukemia 88.6% | OVCAR-8 ovarian 74.1% | OVCAR-5 ovarian 81% | OVCAR-4 ovarian 38% | SK-OV-3 ovarian 70.9% | IGROV1 ovarian 119% | HS 578T breast 94.3% | NCI/ADR-RES ovarian 91.3% | T-47D breast 78.7% | BT-549 breast 32.5% | MDA-MB-435 melanoma 83.2% | SW-620 colon 94.6% | MCF7 breast 76.7% | HCT-116 colon 72.8% | HCC-2998 colon 81.9% | KM12 colon 74.5%
active: OVCAR-3 ovarian 6.97%

CCCCCCCNc1nc(C=O)ncc1-c1ccc(C(F)(F)F)cc1
inactive: RPMI-8226 leukemia 84% | OVCAR-8 ovarian 102% | OVCAR-5 ovarian 103% | OVCAR-4 ovarian 110% | SK-OV-3 ovarian 96.5% | IGROV1 ovarian 89.8% | OVCAR-3 ovarian 97.6% | HS 578T breast 107% | NCI/ADR-RES ovarian 90.1% | T-47D breast 81.6% | BT-549 breast 99.7% | MDA-MB-435 melanoma 100% | SW-620 colon 98% | MCF7 breast 83.5% | HCT-116 colon 98.3% | HCC-2998 colon 104% | KM12 colon 91.2%

CSc1nc(=O)n(Cc2ccc(F)cc2)c(=O)n1Cc1ccc(C)cc1
inactive: RPMI-8226 leukemia 99.2% | OVCAR-8 ovarian 97.6% | OVCAR-5 ovarian 102% | OVCAR-4 ovarian 98.4% | SK-OV-3 ovarian 98.7% | IGROV1 ovarian 107% | OVCAR-3 ovarian 101% | HS 578T breast 109% | NCI/ADR-RES ovarian 86.6% | T-47D breast 87% | BT-549 breast 103% | MDA-MB-435 melanoma 117% | SW-620 colon 115% | MCF7 breast 91.1% | HCT-116 colon 97.5% | HCC-2998 colon 95.5% | KM12 colon 96.4%

N=c1nc(N)ncn1-c1ccccc1
inactive: RPMI-8226 leukemia 97.7% | OVCAR-8 ovarian 99.5% | OVCAR-5 ovarian 95% | OVCAR-4 ovarian 100% | SK-OV-3 ovarian 96.3% | IGROV1 ovarian 104% | OVCAR-3 ovarian 116% | HS 578T breast 101% | NCI/ADR-RES ovarian 102% | T-47D breast 86.5% | BT-549 breast 107% | MDA-MB-435 melanoma 107% | SW-620 colon 107% | MCF7 breast 92.4% | HCT-116 colon 97.4% | HCC-2998 colon 101% | KM12 colon 108%
